# Measured values: the supplement of paper PMC12494721
# Structures can show the parent of a compound that is named as a salt. A number with no mark means an inactive call.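 The calls were made as follows: for the amine columns active = adjusted P below 0.05 in both replicates with a change the same way and a mean fold change under 0.8 or over 1.25; inactive = the rest.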
# Test system: Ruminococcus gnavus DSM 108212
# Test: fold change of Tryptamine concentration vs plate DMSO controls (fold change (ratio)); higher = more amine produced, active = hit call of the paper (significant change in both replicates, either direction)
# Settings: incubation time: 27 h, anaerobic, 37 °C
# How it was run: (§1)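 Each value is the fold change relative to DMSO-only wells on the same plate. Four gut bacterial strains were grown anaerobically in mGAM at 37 °C for 27 h in 80 µL wells, starting at OD 0.1 before a 1:1 dilution, with compounds at 20 µM final (sweeteners 50 µM). Whole cultures were extracted with cold acetonitrile/methanol containing 0.1% formic acid, centrifuged, and amines were quantified by LC–triple-quadrupole MS (dynamic MRM) against external calibration curves with within-batch drift correction. Values are means of 2 biological replicates.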
row,Structure (SMILES),fold change of Tryptamine concentration
1,CCOC(=O)C1=C[C@]2(CC)CCCN3CCc4c(n1c1ccccc41)[C@@H]32 [Vinpocetine] (20 µM),0.955
2,Clc1ccccc1C(c1ccccc1)(c1ccccc1)n1ccnc1 [Clotrimazole] (20 µM),0.887
3,CC(C[N+](C)(C)C)OC(N)=O (stereo not given) [Bethanechol chloride] (20 µM),1.01
4,C=CC(N)CCC(=O)O (stereo not given) [Vigabatrin hydrochloride] (20 µM),1.02
5,C=C1C[C@@]23CC[C@H]4[C@@](C)(CCC[C@@]4(C)C(=O)O[C@@H]4O[C@H](CO)[C@@H](O)[C@H](O)[C@H]4O)[C@@H]2CC[C@]1(O[C@@H]1O[C@H](CO)[C@@H](O)[C@H](O)[C@H]1O[C@@H]1O[C@H](CO)[C@@H](O)[C@H](O)[C@H]1O)C3 [Stevioside] (50 µM),0.947
6,CCCN(CCC)C(=O)C(CCC(=O)O)NC(=O)c1ccccc1 (stereo not given) [Proglumide] (20 µM),1.06
7,CN1CCC(=C2c3ccccc3CC(=O)c3sccc32)CC1 [Ketotifen fumarate] (20 µM),0.991
8,Cc1ccc(-c2ncc(Cl)cc2-c2ccc(S(C)(=O)=O)cc2)cn1 [Etoricoxib] (20 µM),1.1
9,C[C@@H](O)[C@H]1C(=O)N2C(C(=O)O)=C(S[C@@H]3CN[C@H](C(=O)N(C)C)C3)[C@H](C)[C@H]12 [Meropenem] (20 µM),0.0446 (active)
10,CC(C)(C)c1ccc(C(O)CCCN2CCC(C(O)(c3ccccc3)c3ccccc3)CC2)cc1 (stereo not given) [Terfenadine] (20 µM),0.754 (active)
11,CC(NN)c1ccccc1 (stereo not given) [Mebanazine] (20 µM),0.985
12,OCCN1CCN(CC/C=C2/c3ccccc3Sc3ccc(C(F)(F)F)cc32)CC1 [Flupentixol dihydrochloride cis-(Z)] (20 µM),0.921
13,C#CCN(C)CCCOc1ccc(Cl)cc1Cl [Clorgyline hydrochloride] (20 µM),0.971
14,CN(C)C(=O)C(CCN1CCC(O)(c2ccc(Cl)cc2)CC1)(c1ccccc1)c1ccccc1 [Loperamide hydrochloride] (20 µM),0.949
15,CC[N+](CC)(CC(=O)Nc1c(C)cccc1C)Cc1ccccc1 [Denatonium benzoate] (20 µM),0.99
16,COc1cc(C)c(/C=C/C(C)=C/C=C/C(C)=C/C(=O)O)c(C)c1C [Acitretin] (20 µM),0.962
17,Nc1ccn([C@@H]2O[C@H](CO)[C@@H](O)[C@@H]2O)c(=O)n1 [Cytarabine] (20 µM),0.63 (active)
18,COc1ccc2cc([C@H](C)C(=O)O)ccc2c1 [(S)-Naproxen] (20 µM),0.969
19,COC(=O)Nc1nc2cc(C(=O)c3ccc(F)cc3)ccc2[nH]1 [Flubendazol] (20 µM),0.934
20,O=C(O)COc1nn(Cc2ccccc2)c2ccccc12 [Bendazac] (20 µM),0.986
21,O=C(O)Cc1ccc(-c2ccccc2)cc1 [Felbinac] (20 µM),1.01
22,CCOc1ccc2c(c1)C(C)=CC(C)(C)N2 [Ethoxyquin] (20 µM),0.854
23,CN1CC2c3ccccc3Oc3ccc(Cl)cc3C2C1 (stereo not given) [Asenapine maleate] (20 µM),0.905
24,CCOC(=O)OC(C)OC(=O)[C@@H]1N2C(=O)[C@@H](NC(=O)[C@H](N)c3ccccc3)[C@H]2SC1(C)C (stereo not given in full) [Bacampicillin hydrochloride] (20 µM),0.0343 (active)
25,CCCOc1ccccc1-c1nc2[nH]nnc2c(=O)[nH]1 [Zaprinast] (20 µM),1.01
26,CCCCC(O)c1ccccc1 (stereo not given) [Fenipentol] (20 µM),1.01
27,CN[C@H](CC(C)C)C(=O)N[C@H]1C(=O)N[C@@H](CC(N)=O)C(=O)N[C@H]2C(=O)N[C@H]3C(=O)N[C@H](C(=O)N[C@H](C(=O)O)c4cc(O)cc(O)c4-c4cc3ccc4O)[C@H](O)c3ccc(c(Cl)c3)Oc3cc2cc(c3O[C@@H]2O[C@H](CO)[C@@H](O)[C@H](O)[C@H]2O[C@H]2C[C@](C)(N)[C@H](O)[C@H](C)O2)Oc2ccc(cc2Cl)[C@H]1O [Vancomycin hydrochloride] (20 µM),0.0491 (active)
28,N#Cc1ccc(Oc2ccc3c(c2)COB3O)cc1 [Crisaborole] (20 µM),0.688 (active)
29,COc1ccc([C@@H]2Sc3ccccc3N(CCN(C)C)C(=O)[C@@H]2OC(C)=O)cc1 [Diltiazem hydrochloride] (20 µM),1.01

# Test system: Escherichia coli IAI1
# Test: fold change of Putrescine concentration vs plate DMSO controls (fold change (ratio)); higher = more amine produced, active = hit call of the paper (significant change in both replicates, either direction)
# Settings: incubation time: 27 h, anaerobic, 37 °C
# How it was run: as §1
row,Structure (SMILES),fold change of Putrescine concentration
1,CC(=O)OCC(CCn1cnc2cnc(N)nc21)COC(C)=O [Famciclovir] (20 µM),1.03
2,COC(c1ccccc1)(c1ccccc1)[C@H](Oc1nc(C)cc(C)n1)C(=O)O [Ambrisentan] (20 µM),1.21
3,C[C@H](CCC(=O)O)[C@H]1CC[C@H]2[C@@H]3[C@@H](O)C[C@@H]4C[C@H](O)CC[C@]4(C)[C@H]3CC[C@]12C [Urosiol] (20 µM),1.01
4,C=C(CC)C(=O)c1ccc(OCC(=O)O)c(Cl)c1Cl [Ethacrynic acid] (20 µM),0.972
5,C[C@]12CC[C@@H]3c4ccc(O)cc4CC[C@H]3[C@@H]1C[C@@H](O)[C@@H]2O [Estriol] (20 µM),0.991
6,Cc1cc2cc3c(C)cc(=O)oc3c(C)c2o1 [Trioxsalen] (20 µM),1.13
7,O=C(Nc1cccc2c(=O)cc(-c3nnn[nH]3)oc12)c1ccc(OCCCCc2ccccc2)cc1 [Pranlukast] (20 µM),1.02
8,C[N+]1(C)CCC(OC(=O)C(O)(c2ccccc2)C2CCCC2)C1 (stereo not given) [Glycopyrrolate bromide] (20 µM),1.08
9,CC(C)(O)c1ccccc1CC[C@@H](SCC1(CC(=O)O)CC1)c1cccc(/C=C/c2ccc3ccc(Cl)cc3n2)c1 [Montelukast] (20 µM),0.994
10,C[C@@H]1C[C@H]2[C@@H]3C[C@H](F)C4=CC(=O)C=C[C@]4(C)[C@@]3(Cl)[C@@H](O)C[C@]2(C)[C@H]1C(=O)COC(=O)C(C)(C)C [Clocortolone pivalate] (20 µM),1.02
11,CCOC(=O)C1=C[C@]2(CC)CCCN3CCc4c(n1c1ccccc41)[C@@H]32 [Vinpocetine] (20 µM),0.995
12,Clc1ccccc1C(c1ccccc1)(c1ccccc1)n1ccnc1 [Clotrimazole] (20 µM),0.997
13,CC(C[N+](C)(C)C)OC(N)=O (stereo not given) [Bethanechol chloride] (20 µM),1.03
14,C=CC(N)CCC(=O)O (stereo not given) [Vigabatrin hydrochloride] (20 µM),1.02
15,C=C1C[C@@]23CC[C@H]4[C@@](C)(CCC[C@@]4(C)C(=O)O[C@@H]4O[C@H](CO)[C@@H](O)[C@H](O)[C@H]4O)[C@@H]2CC[C@]1(O[C@@H]1O[C@H](CO)[C@@H](O)[C@H](O)[C@H]1O[C@@H]1O[C@H](CO)[C@@H](O)[C@H](O)[C@H]1O)C3 [Stevioside] (50 µM),0.989
16,CCCN(CCC)C(=O)C(CCC(=O)O)NC(=O)c1ccccc1 (stereo not given) [Proglumide] (20 µM),1.31 (active)

row,Structure (SMILES),fold change of Putrescine concentration
1,CN1CCC(=C2c3ccccc3CC(=O)c3sccc32)CC1 [Ketotifen fumarate] (20 µM),0.966
2,Cc1ccc(-c2ncc(Cl)cc2-c2ccc(S(C)(=O)=O)cc2)cn1 [Etoricoxib] (20 µM),1.05
3,C[C@@H](O)[C@H]1C(=O)N2C(C(=O)O)=C(S[C@@H]3CN[C@H](C(=O)N(C)C)C3)[C@H](C)[C@H]12 [Meropenem] (20 µM),0.278 (active)
4,CC(C)(C)c1ccc(C(O)CCCN2CCC(C(O)(c3ccccc3)c3ccccc3)CC2)cc1 (stereo not given) [Terfenadine] (20 µM),1
5,CC(NN)c1ccccc1 (stereo not given) [Mebanazine] (20 µM),0.997
6,OCCN1CCN(CC/C=C2/c3ccccc3Sc3ccc(C(F)(F)F)cc32)CC1 [Flupentixol dihydrochloride cis-(Z)] (20 µM),1.02
7,C#CCN(C)CCCOc1ccc(Cl)cc1Cl [Clorgyline hydrochloride] (20 µM),0.968
8,CN(C)C(=O)C(CCN1CCC(O)(c2ccc(Cl)cc2)CC1)(c1ccccc1)c1ccccc1 [Loperamide hydrochloride] (20 µM),1
9,CC[N+](CC)(CC(=O)Nc1c(C)cccc1C)Cc1ccccc1 [Denatonium benzoate] (20 µM),1
10,COc1cc(C)c(/C=C/C(C)=C/C=C/C(C)=C/C(=O)O)c(C)c1C [Acitretin] (20 µM),1.18
11,Nc1ccn([C@@H]2O[C@H](CO)[C@@H](O)[C@@H]2O)c(=O)n1 [Cytarabine] (20 µM),0.953
12,COc1ccc2cc([C@H](C)C(=O)O)ccc2c1 [(S)-Naproxen] (20 µM),1.06
13,COC(=O)Nc1nc2cc(C(=O)c3ccc(F)cc3)ccc2[nH]1 [Flubendazol] (20 µM),0.943
14,O=C(O)COc1nn(Cc2ccccc2)c2ccccc12 [Bendazac] (20 µM),0.975
15,O=C(O)Cc1ccc(-c2ccccc2)cc1 [Felbinac] (20 µM),1.03
